Measurements reported in PubChem BioAssay (NCI).
This is part of a sample that, as a whole, favours compounds with a hit. Of some 83,000 tested, about 20% had one in any assay.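 Testing used 96-well plates and a 48-hour single-concentration exposure. Example: -40 means 40% of the starting cells died.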 Values without a mark were called inactive. Calls of active or inactive are those of the source. The calls were made as follows: active = growth percent below 10; inactive = the rest.

tested on: LOX IMVI melanoma; assay: NCI-60 one-dose screen, 48 h (100 = growth as untreated, 0 = no growth, -100 = all killed); conditions: 10 µM unless noted

| SMILES | growth |
| --- | --- |
| CC(C)c1ccc(NC(=O)Nc2ccc(NC(=O)c3ccccc3N)cc2)cc1 | 20.9% |
| O=C(/C=C/c1cccc(Cl)c1)c1cccc(OCCCCOc2cccc(C(=O)/C=C/c3cccc(Cl)c3)c2)c1 | 30.5% |
| CC(C)c1ccc(C(=O)Nc2sc3cc(O)ccc3c2C#N)cc1 | 25.4% |
| COC(=O)/C(CCC=C(C)C)=C1\[C@@H](OC(C)=O)C[C@@]2(C)[C@H]1CC(=O)[C@H]1[C@@]3(C)CCC(N4CCCC4)[C@@H](C)[C@@H]3CC[C@@]12C (stereo partly drawn) | 101% |
| C/C(=C(\c1ccc(OCCN2CCCCCC2)cc1)c1ccc(OC(=O)Cc2ccccc2)cc1)c1ccc(Cl)cc1 | -94.5% (active) |
| O=C(Cn1nnc2ccccc21)N/N=C/c1ccccc1F | 101% |
| CCN(CC)CCOc1nc2c3ccc(Cl)cc3nn2c2ccccc12 | -47.2% (active) |
| COc1ccc(NC(=O)c2ccc(C(=O)Nc3ccc(OC)cc3OC)cc2)c(OC)c1 | 71.8% |
| NC(=O)OCCn1cc(-c2nc(-c3c[nH]c4ncccc34)cs2)c2ccccc21 | 30.1% |
| CCOC(=O)c1c(-c2ccc(Cl)cc2)c(C#N)c2c(C#N)c(N)nn2c1N | 65.8% |
| CCOC(=O)c1c(C)nc2ccccc2c1/C=C/c1ccc(OC)cc1 | 68.5% |
| O=C(/C=C/C12c3ccccc3C(c3ccccc31)C1C(=O)NC(=O)C12)c1ccccn1 (stereo not drawn) | -60.5% (active) |
| Cn1c(/C=C/[N+](=O)[O-])cc2ccccc21 | -79.7% (active) |
| COc1ccc(C2=Nc3c/c(=C\c4c(O)[nH]c5cc(Cl)ccc45)ccc3=N2)cc1 | 90.6% |
| O=C1/C(=C/c2ccc(C(F)(F)F)cc2)COc2ccc(O)c(O)c21 | -90.8% (active) |
| O=C(O)c1cccc(N/C=C/C(=O)c2cc3cc(Br)ccc3oc2=O)c1 | 97.9% |
| COc1cc(-c2nc(SCCC(C)C)nc(N3CCOCC3)c2C#N)cc(OC)c1OC | 83.2% |
| C/C(C=O)=C\c1ccc2c(c1)OCO2 | 96.7% |
| COc1cc(C(=O)c2c(-c3ccccc3)oc3c(OC)cccc23)cc(OC)c1O | 16.1% |
| Cc1c2cnccc2c(C)c2c1c1cc(C3OCCCO3)ccc1n2C | -23.6% (active) |

| SMILES | growth |
| --- | --- |
| Cc1cc2oc(=O)cc(CP(=O)(O)O)c2cc1O | 98.7% |
| Cc1cc2nc3c4ccccc4n(CCN(C)C)c3nc2cc1C | -63.2% (active) |
| COc1cc2c(cc1O)[C@@]1(C)[C@H](c3ccccc3Br)OC(=O)N1CC2 | 90.6% |
| C[Se]C(=O)CC1=C2C=C(F)C=CC2/C(=C\c2ccc(S(C)=O)cc2)C1C (stereo not drawn) | -68.4% (active) |
| CCCCCCNc1nc(NCCCCCC)c2[nH]c(NCCCCCC)nc2n1 | 1.23% (active) |
| CCN(CC)CCN(CCN(CC)CC)c1ccccc1 | 88.7% |
| O=C(CSc1nc2ccc([N+](=O)[O-])cc2[nH]1)Nc1ccc(Br)cc1 | 63.5% |
| COc1ccc(/C(C)=C(\c2ccc(Cl)cc2)c2ccc(OCCN3CCCC3)cc2)cc1 | -46.5% (active) |
| COc1cc2c(c(OC)c1OC)C(=O)N[C@@H]1[C@@H](O)[C@@H](O)[C@H](O)C[C@@H]21 | 97.7% |
| O=C1NC(=O)c2c1c1c3ccccc3[nH]c1c1oc3cc(Br)ccc3c21 | 59.9% |
| CC(C)CCSc1nc(Nc2ccccc2)c(C#N)c(-c2ccccc2)n1 | 25.5% |
| O=C(/C=C/c1ccccc1)Nc1ncc(Cc2ccccc2)s1 | 6.49% (active) |
| C#CCn1cnc2c(Nc3cccc(NC(=O)CCl)c3)ncnc21 | 24% |
| C/C(=N\Nc1nc(C)cs1)c1cc2ccccc2o1 | 85.8% |
| CC(=O)N(Cc1ccccc1)c1nc2ccc(O)c(CN(C)C)c2s1 | 94.1% |
| Nc1c(C(=O)Nc2ccccn2)sc2nc3c(cc12)C(O)CCC3 (stereo not drawn) | 36.6% |
| N#C/C(=C\c1ccc(Br)cc1)c1cc2ccccc2[nH]1 | 95.3% |
| COc1ccc(-c2ccc(-c3ccc(C(=N)N)cn3)s2)cc1 | 55% |
| C=CCn1c(SCC(=O)Nc2ccc(C(=O)/C=C/c3ccc(OC)cc3)cc2)nnc1-c1ccccc1 | 87.2% |
| Fc1ccc(COc2ccc(Nc3ncnc4sc5c(c34)CCCC5)cc2)cc1 | 99.5% |

tested on: SK-MEL-28 melanoma; assay: as above; conditions: 10 µM unless noted

| SMILES | growth |
| --- | --- |
| CC(C)c1ccc(NC(=O)Nc2ccc(NC(=O)c3ccccc3N)cc2)cc1 | 39.9% |
| O=C(/C=C/c1cccc(Cl)c1)c1cccc(OCCCCOc2cccc(C(=O)/C=C/c3cccc(Cl)c3)c2)c1 | 99.2% |
| CC(C)c1ccc(C(=O)Nc2sc3cc(O)ccc3c2C#N)cc1 | 52.4% |
| COC(=O)/C(CCC=C(C)C)=C1\[C@@H](OC(C)=O)C[C@@]2(C)[C@H]1CC(=O)[C@H]1[C@@]3(C)CCC(N4CCCC4)[C@@H](C)[C@@H]3CC[C@@]12C (stereo partly drawn) | 93.6% |
| C/C(=C(\c1ccc(OCCN2CCCCCC2)cc1)c1ccc(OC(=O)Cc2ccccc2)cc1)c1ccc(Cl)cc1 | -27.3% (active) |
| O=C(Cn1nnc2ccccc21)N/N=C/c1ccccc1F | 108% |
| CCN(CC)CCOc1nc2c3ccc(Cl)cc3nn2c2ccccc12 | 44.8% |
| COc1ccc(NC(=O)c2ccc(C(=O)Nc3ccc(OC)cc3OC)cc2)c(OC)c1 | 101% |
| NC(=O)OCCn1cc(-c2nc(-c3c[nH]c4ncccc34)cs2)c2ccccc21 | 61.7% |
| CCOC(=O)c1c(-c2ccc(Cl)cc2)c(C#N)c2c(C#N)c(N)nn2c1N | 62.6% |
| CCOC(=O)c1c(C)nc2ccccc2c1/C=C/c1ccc(OC)cc1 | 96.2% |
| O=C(/C=C/C12c3ccccc3C(c3ccccc31)C1C(=O)NC(=O)C12)c1ccccn1 (stereo not drawn) | -33.2% (active) |
| Cn1c(/C=C/[N+](=O)[O-])cc2ccccc21 | 73.3% |
| COc1ccc(C2=Nc3c/c(=C\c4c(O)[nH]c5cc(Cl)ccc45)ccc3=N2)cc1 | 47% |
| O=C(O)c1cccc(N/C=C/C(=O)c2cc3cc(Br)ccc3oc2=O)c1 | 104% |
| COc1cc(-c2nc(SCCC(C)C)nc(N3CCOCC3)c2C#N)cc(OC)c1OC | 108% |
| C/C(C=O)=C\c1ccc2c(c1)OCO2 | 124% |
| COc1cc(C(=O)c2c(-c3ccccc3)oc3c(OC)cccc23)cc(OC)c1O | 62.7% |
| Cc1cc2oc(=O)cc(CP(=O)(O)O)c2cc1O | 98.4% |

| SMILES | growth |
| --- | --- |
| Cc1cc2nc3c4ccccc4n(CCN(C)C)c3nc2cc1C | 20.1% |
| COc1cc2c(cc1O)[C@@]1(C)[C@H](c3ccccc3Br)OC(=O)N1CC2 | 99.1% |
| C[Se]C(=O)CC1=C2C=C(F)C=CC2/C(=C\c2ccc(S(C)=O)cc2)C1C (stereo not drawn) | 4.39% (active) |
| CCCCCCNc1nc(NCCCCCC)c2[nH]c(NCCCCCC)nc2n1 | 98.2% |
| CCN(CC)CCN(CCN(CC)CC)c1ccccc1 | 108% |
| O=C(CSc1nc2ccc([N+](=O)[O-])cc2[nH]1)Nc1ccc(Br)cc1 | 54.5% |
| COc1ccc(/C(C)=C(\c2ccc(Cl)cc2)c2ccc(OCCN3CCCC3)cc2)cc1 | -16.8% (active) |
| COc1cc2c(c(OC)c1OC)C(=O)N[C@@H]1[C@@H](O)[C@@H](O)[C@H](O)C[C@@H]21 | 111% |
| O=C1NC(=O)c2c1c1c3ccccc3[nH]c1c1oc3cc(Br)ccc3c21 | 92.6% |
| CC(C)CCSc1nc(Nc2ccccc2)c(C#N)c(-c2ccccc2)n1 | 82.1% |
| O=C(/C=C/c1ccccc1)Nc1ncc(Cc2ccccc2)s1 | 47% |
| C#CCn1cnc2c(Nc3cccc(NC(=O)CCl)c3)ncnc21 | 39.5% |
| C/C(=N\Nc1nc(C)cs1)c1cc2ccccc2o1 | 110% |
| CC(=O)N(Cc1ccccc1)c1nc2ccc(O)c(CN(C)C)c2s1 | 107% |
| Nc1c(C(=O)Nc2ccccn2)sc2nc3c(cc12)C(O)CCC3 (stereo not drawn) | 46.6% |
| N#C/C(=C\c1ccc(Br)cc1)c1cc2ccccc2[nH]1 | 103% |
| COc1ccc(-c2ccc(-c3ccc(C(=N)N)cn3)s2)cc1 | 109% |
| C=CCn1c(SCC(=O)Nc2ccc(C(=O)/C=C/c3ccc(OC)cc3)cc2)nnc1-c1ccccc1 | 89.4% |
| Fc1ccc(COc2ccc(Nc3ncnc4sc5c(c34)CCCC5)cc2)cc1 | 91.5% |
